The text below walks through data of PubChem BioAssay (EPA / NIEHS).

Records with an inconclusive call do not appear. Active and inactive are the calls of the source. Rule for the calls: active = hit-call score of the fitted dose curve at least 0.9, where 1 is the maximum; inconclusive = response in the unintended direction; inactive = score below 0.9.

This test in a line: ATG_XTT_Cytotoxicity: Cytotoxicity Assessment in the Attagene TRANS-FACTORIAL HepG2 Assay (AID 2283584).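 For AC50: cells exposed to compound for 24 h before reading; active means loss of viability signal versus DMSO baseline.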 The essentials: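 Cells: human HepG2, transiently transfected with MRTU reporter constructs. Exposure 24 h. Readout: XTT, cell number. Baseline/neg ctrl DMSO; loss-of-signal scored.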
Consider `Nc1c(Br)cc([N+](=O)[O-])cc1Br`, for which the compound was called inactive.

Regarding `C=C(C)CCCC`, the compound was called inactive.

Turning to `CN(C)C(C)(C)CO`, the call was inactive.

Turning to `CCN(CC)c1ccc(N=Nc2ccccc2)cc1`, the result was inactive.

As for `Cc1cc(C)c(O)c(C(C)(C)C)c1`, the outcome was inactive.

Take `CCn1c2ccccc2c2ccccc21`: the call was inactive.

In the case of `Cc1cc(O)c(C(C)(C)C)cc1C(C)(C)C`, the call was inactive.

For `CCN(CC)c1ccc(C=O)c(O)c1`, the compound was classed as inactive.

With `CCc1ccc(C)nc1`, the call was inactive.

`Cc1cnccn1`: the result was inactive.

`CC(C)C(=O)OCc1ccccc1`: the compound was called inactive.

For `O=C1C=CC(=O)N1c1ccccc1`, the compound was classed as inactive.

Take `CCN(CC)c1ccc(C=O)cc1`: the outcome was inactive.

For the compound `Oc1ccc2c(c1)CCC2`, the compound was classed as inactive.

For the compound `CCCCCCCCCc1ccc(OCCO)cc1`, the result was inactive.

As to `OCCCc1cccnc1`, the call was inactive.

On to `CCc1cccc(C)c1N(C(=O)C(=O)O)C(C)COC` (stereo not given), for which the compound was classed as inactive.

As for `CN1CN(C)CN(C)C1`, the compound was called inactive.

For `CC(C)=CCCC(C)O` (stereo not given), the call was inactive.

As for `CCCCCCCCCCCCC[N+](C)(C)Cc1ccccc1`, the AC50 was 31.7 µM (active).

As to `CC1CCCCC1`, the compound was called inactive.

For `CCCCCCCC/C=C\CCCCCCCC(=O)OCC(O)CO` (stereo not given), the compound was called inactive.

As to `COCCOCCC[Si](C)(O[Si](C)(C)C)O[Si](C)(C)C`, the compound was classed as inactive.

Turning to `CCOCOCC`, the compound was called inactive.

Turning to `c1ccc(C[P+](c2ccccc2)(c2ccccc2)c2ccccc2)cc1`, the outcome was inactive.

As to `Cc1cccc(C)n1`, the result was inactive.

Consider `CSc1ccc(O)cc1C`, for which the result was inactive.

For `OCCCCl`, the compound was called inactive.

Regarding `Cc1ccc(S(=O)(=O)C(I)I)cc1`, the AC50 is 62.8 µM (active).

Turning to `C[C@]12CC[C@H]3C(=CCc4cc(O)ccc43)[C@@H]1CCC2=O`, the compound was classed as inactive.
